Data as given in PubChem BioAssay (EPA / NIEHS).
Active and inactive are the calls of the source. How the source made its calls: active means hit-call score of the fitted dose curve at least 0.9, where 1 is the maximum; inactive means score below 0.9.

Key:
Conditions in all cases: mRNA level, 48 h; actives raise or lower the signal
[1] = read-out: sulfotransferase 2A1 (SULT2A1), SULT2A1 (gene 6822); experiment: LTEA_HepaRG_SULT2A1: Life Technologies and Expression Analysis (LTEA) Assay for sulfotransferase 2A1 (SULT2A1) using HepaRG (AID 2283531)
Method in brief: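 Expression change of SULT2A1, by qRT-PCR with three housekeeping-gene normalization, was scored bidirectionally versus DMSO. Cells: differentiated HepaRG, dosed in duplicate for 48 h across 8 points, highest 100 µM, half-log dilution, 0.5% DMSO.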

[2] = read-out: Transforming Growth Factor (TGFA), TGFA (gene 7039); experiment: LTEA_HepaRG_TGFA: Life Technologies and Expression Analysis (LTEA) Assay for Transforming Growth Factor (TGFA) using HepaRG (AID 2283532)
Method in brief: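 Differentiated human HepaRG cells, plated 48 h then switched to serum-free induction medium, were exposed in duplicate for 48 h to 8-point half-log series from 100 uM in 0.5% DMSO. TGFA mRNA measured by qRT-PCR, normalized to ACTB/GAPDH/POLR2A, bidirectional fit versus DMSO.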

[3] = read-out: Transforming Growth Factor (TGFB1), TGFB1 (gene 7040); experiment: LTEA_HepaRG_TGFB1: Life Technologies and Expression Analysis (LTEA) Assay for Transforming Growth Factor (TGFB1) Transporter using HepaRG (AID 2283533)
Method in brief: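 TGFB1 transcript measured by qRT-PCR with normalisation to three housekeeping genes (ACTB, GAPDH, POLR2A); human HepaRG line treated in duplicate for 48 hr with an 8-point series topping at 100 uM, 0.5% DMSO vehicle, bidirectionally fitted.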

[4] = read-out: TIMP1, TIMP1 (gene 7076); experiment: LTEA_HepaRG_TIMP1: Life Technologies and Expression Analysis (LTEA) Assay for TIMP1 using HepaRG (AID 2283534)
Method in brief: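 Bidirectional change in TIMP1 transcript versus 0.5% DMSO, measured by TaqMan qRT-PCR with three housekeeping genes for normalization. HepaRG human liver cells dosed 48 h in duplicate, top concentration 100 uM with half-log dilutions.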

[5] = read-out: Thyroid Hormone Responsive (THRSP), THRSP (gene 7069); experiment: LTEA_HepaRG_THRSP: Life Technologies and Expression Analysis (LTEA) Assay for Thyroid Hormone Responsive (THRSP) using HepaRG (AID 2283536)
Method in brief: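 Differentiated human HepaRG cells were exposed in duplicate for 48 h in serum-free induction medium to eight concentrations (top 100 uM, half-log steps, 0.5% DMSO). Expression was quantified by TaqMan qRT-PCR, normalized to ACTB, GAPDH and POLR2A, with bidirectional fitting against DMSO.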

[6] = read-out: Cellular tumor antigen p53 (Homo sapiens) (UniProt P04637); experiment: LTEA_HepaRG_TP53: Life Technologies and Expression Analysis (LTEA) Assay for Tumor Protein P53 (TP53) using HepaRG (AID 2283537)
Method in brief: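 HepaRG, 48 h exposure, top 100 uM, half-log 8-point, 0.5% DMSO vehicle, duplicates. Read: TP53 mRNA by TaqMan qRT-PCR, normalised to ACTB/GAPDH/POLR2A; bidirectional fit vs DMSO.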

[7] = read-out: UDP glucuronosyltransferase (UGT1A1), UGT1A1 (gene 54658); experiment: LTEA_HepaRG_UGT1A1: Life Technologies and Expression Analysis (LTEA) Assay for UDP glucuronosyltransferase (UGT1A1) using HepaRG (AID 2283538)
Method in brief: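 Readout is UGT1A1 transcript level by qRT-PCR, normalized to three housekeeping genes, after 48 h chemical treatment of HepaRG cells. Concentrations ran from 100 uM down in half-log steps with 0.5% DMSO, and gain or loss relative to DMSO was fitted.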

[8] = read-out: UDP glucuronosyltransferase (UGT1A6), UGT1A6 (gene 54578); experiment: LTEA_HepaRG_UGT1A6: Life Technologies and Expression Analysis (LTEA) Assay for UDP glucuronosyltransferase (UGT1A6) using HepaRG (AID 2283539)
Method in brief: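 Expression was quantified by TaqMan qRT-PCR on Fluidigm arrays with ACTB/GAPDH/POLR2A normalization and bidirectional fitting against 0.5% DMSO. HepaRG cells (~100,000/well) were treated in duplicate for 48 h at eight half-log concentrations up to 100 uM in serum-free induction medium.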

[9] = read-out: X-box binding protein 1 (XBP1), XBP1 (gene 7494); experiment: LTEA_HepaRG_XBP1: Life Technologies and Expression Analysis (LTEA) Assay for X-box binding protein 1 (XBP1) using HepaRG (AID 2283540)
Method in brief: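 XBP1 transcript by qRT-PCR (housekeeping-normalized: ACTB, GAPDH, POLR2A) after 48 h chemical treatment of HepaRG cells, 8-point half-log series topping at 100 uM, vehicle 0.5% DMSO. Gain and loss of signal fitted relative to DMSO.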

Measured: AC50

Chain of Cellular tumor antigen p53 (Homo sapiens) (P04637 whole entry, looked up): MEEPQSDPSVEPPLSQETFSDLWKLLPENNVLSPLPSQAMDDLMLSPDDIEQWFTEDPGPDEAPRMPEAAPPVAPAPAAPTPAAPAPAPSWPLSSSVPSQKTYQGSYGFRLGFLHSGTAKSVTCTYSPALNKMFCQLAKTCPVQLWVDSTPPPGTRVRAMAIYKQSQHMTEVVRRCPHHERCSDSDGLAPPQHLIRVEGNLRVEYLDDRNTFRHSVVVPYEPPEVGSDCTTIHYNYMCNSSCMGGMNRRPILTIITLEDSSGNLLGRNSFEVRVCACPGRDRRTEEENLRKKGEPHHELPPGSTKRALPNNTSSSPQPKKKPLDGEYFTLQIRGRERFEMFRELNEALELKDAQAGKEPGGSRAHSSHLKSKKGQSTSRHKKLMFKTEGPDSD

Cc1ccc(N=CN(C)C=Nc2ccc(C)cc2C)c(C)c1
active: [7] 39.3 µM
inactive: all other assays above

N#Cc1c(Cl)cccc1Cl
inactive: all assays above

N#CN=C1SCCN1Cc1ccc(Cl)nc1
inactive: all assays above

Cc1cc(C)nc(Nc2ccccc2)n1
active: [7] 68.6 µM
inactive: all other assays above

CCOC(=O)C(C)OC(=O)c1cc(Oc2ccc(C(F)(F)F)cc2Cl)ccc1[N+](=O)[O-] (stereo not given)
active: [5] 28.4 µM | [7] 8.94 µM
inactive: all other assays above

CS(=O)(=O)c1ccc(C(=O)C2C(=O)CCCC2=O)c([N+](=O)[O-])c1
inactive: all assays above

Clc1cccc(C(Cl)(Cl)Cl)n1
active: [7] 50 µM
inactive: all other assays above

CC(C)N1C(=O)c2ccccc2NS1(=O)=O
inactive: all assays above

CCC(C)n1c(=O)[nH]c(C)c(Br)c1=O (stereo not given)
active: [1] 24.9 µM | [5] 18.5 µM | [7] 5.95 µM | [9] 30.5 µM
inactive: all other assays above

Cn1c(-c2ccccc2)cc(-c2ccccc2)[n+]1C
active: [1] 50 µM | [4] 82.9 µM | [5] 50 µM | [6] 86.5 µM | [7] 39.9 µM | [8] 75.2 µM
inactive: [2] | [3] | [9]

CSC(=O)c1c(C(F)F)nc(C(F)(F)F)c(C(=O)SC)c1CC(C)C
active: [7] 11.7 µM
inactive: all other assays above

OC(c1ccc(Cl)cc1)(c1ccc(Cl)cc1)C(Cl)(Cl)Cl
active: [1] 93.9 µM | [2] 70.5 µM | [3] 50 µM | [6] 50 µM | [7] 85.3 µM | [8] 79.3 µM | [9] 82.1 µM
inactive: [4] | [5]

CO/N=C(/C1=NOCCO1)c1ccccc1Oc1ncnc(Oc2ccccc2Cl)c1F
inactive: [3] | [9]
active: [1] 33.9 µM | [2] 31.2 µM | [4] 50 µM | [5] 27.1 µM | [6] 27.1 µM | [7] 35.8 µM | [8] 50 µM

O=C(Nc1ccccc1-c1ccc(Cl)cc1)c1cccnc1Cl
inactive: all assays above

COCC(=O)N(c1c(C)cccc1C)C(C)C(=O)OC (stereo not given)
inactive: all assays above

O=C(O)c1c(Cl)ccc2cc(Cl)cnc12
not listed: [6]
inactive: all other assays above

CNC(=O)Oc1cccc2ccccc12
active: [7] 50 µM
inactive: all other assays above

Nc1c(Cl)c(F)nc(OCC(=O)O)c1Cl
inactive: all assays above

COP(=S)(OC)Oc1ccc([N+](=O)[O-])c(C)c1
active: [7] 11.5 µM
inactive: all other assays above
